The record followed here is PubChem BioAssay (NCI).

Among the test systems are SR leukemia; RPMI-8226 leukemia; OVCAR-8 ovarian; OVCAR-5 ovarian; OVCAR-4 ovarian; IGROV1 ovarian; OVCAR-3 ovarian; HS 578T breast; NCI/ADR-RES ovarian; SK-OV-3 ovarian.
Common to all, as to assay: NCI-60 one-dose screen, 48 h (100 = growth as untreated, 0 = no growth, -100 = all killed)
Holding throughout (settings): 10 µM

About 83,000 compounds went through this panel and 20% of them were active in at least one assay; those are over-represented in the sample as a whole.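 Testing used 96-well plates and a 48-hour single-concentration exposure. Example: -40 means 40% of the starting cells died.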 Unmarked numbers belong to inactive results. Calls of active or inactive are those of the source. Rule for the calls: active = growth percent below 10; inactive = the rest.

`COc1cc(-c2nc3ccc(C)cc3[nH]2)ccc1OCC(=O)N=Nc1c(O)[nH]c2ccccc12`: the growth in the assay on SR leukemia was -36.7% (active); with RPMI-8226 leukemia it was -54% (active); in the assay with OVCAR-8 ovarian, -72.8% (active); in the assay with OVCAR-5 ovarian, -32.4% (active); in the assay on OVCAR-4 ovarian, -82.2% (active); in the assay with IGROV1 ovarian, -27.4% (active). Moreover, the values for the growth in the assay with OVCAR-3 ovarian, in the assay with HS 578T breast and in the assay on NCI/ADR-RES ovarian were -94.5% (active), -46.8% (active) and 87.5%, respectively.
For `Clc1cc(Cl)c(Cl)c(-c2nc(-c3cccnc3)cs2)c1`, the growth in the assay with SR leukemia was 9.83% (active); in the assay on RPMI-8226 leukemia, 40%; in the assay with OVCAR-8 ovarian it was 78.8%; in the assay on OVCAR-5 ovarian, 79.6%; with SK-OV-3 ovarian it was 102%; in the assay on IGROV1 ovarian, 49.6%. Moreover, the figures for the growth in the assay on OVCAR-3 ovarian, in the assay with HS 578T breast and with NCI/ADR-RES ovarian were 71.7%, 98.9% and 85.1%, respectively.
Take `O=C(O)CN1C(=O)C=CC1=O`: the growth in the assay on SR leukemia was 109%; in the assay with RPMI-8226 leukemia, 106%; in the assay on OVCAR-8 ovarian it was 108%; in the assay on OVCAR-5 ovarian, 101%; in the assay on OVCAR-4 ovarian it was 115%; in the assay on IGROV1 ovarian it was 100%. The growth with OVCAR-3 ovarian is 104%; in the assay on HS 578T breast, 107%; in the assay with NCI/ADR-RES ovarian it was 111%.
Regarding `CC(=O)n1nc(C(=O)OC(C)(C)C)c2cc(F)c(F)cc21`, the growth in the assay with SR leukemia was 104%; with RPMI-8226 leukemia it was 89.1%; in the assay on OVCAR-8 ovarian, 105%; in the assay on OVCAR-5 ovarian, 104%; with SK-OV-3 ovarian, 114%; in the assay on IGROV1 ovarian, 97.5%. For the same compound, the growth in the assay on OVCAR-3 ovarian is 96.8%; with HS 578T breast, 106%; with NCI/ADR-RES ovarian, 98.3%.
In the case of `COc1ccc(CSc2nc3cc(OC)c(OC)cc3c(=O)n2-c2ccc(OC)cc2OC)cc1`, the growth with SR leukemia was 59.5%; in the assay with RPMI-8226 leukemia it was 63.7%; with OVCAR-8 ovarian, 89.2%; with OVCAR-5 ovarian, 102%; in the assay with SK-OV-3 ovarian, 114%; in the assay on IGROV1 ovarian, 86.1%. Also, the growth in the assay on OVCAR-3 ovarian was 92.1%; in the assay with HS 578T breast, 86.7%; in the assay on NCI/ADR-RES ovarian it was 79.5%.
For `Cc1nc2ccc(-n3c(-c4ccc(Cl)cc4)nc4ccccc4c3=O)cc2n1Cc1ccccc1`, the growth in the assay on SR leukemia is 86.7%; in the assay with RPMI-8226 leukemia it was 64.6%; in the assay on OVCAR-8 ovarian, 93.4%; in the assay with OVCAR-5 ovarian it was 118%; in the assay on OVCAR-4 ovarian it was 90.7%; in the assay on OVCAR-3 ovarian it was 99.6%. The growth in the assay on HS 578T breast is 101%; with NCI/ADR-RES ovarian, 94.9%.
On to `O=c1cc(CSc2nnc(-c3ccccc3)n2-c2ccc(F)cc2)c2ccc3ccccc3c2o1`, for which the growth was 88.5% with SR leukemia; 101% in the assay with RPMI-8226 leukemia; 93% in the assay with OVCAR-8 ovarian; 94% in the assay with OVCAR-5 ovarian; 99.2% with OVCAR-4 ovarian; 92.2% in the assay on IGROV1 ovarian. Further, the results for the growth in the assay on OVCAR-3 ovarian, with HS 578T breast and in the assay with NCI/ADR-RES ovarian were 97.5%, 103% and 84.3%, respectively.
For `CCOC(=O)c1cc2c(n1Cc1cccc(OC)c1)-c1oncc1CC2`, the growth is 13.3% in the assay on SR leukemia; 37% with RPMI-8226 leukemia; 41.7% with OVCAR-8 ovarian; 73% in the assay on OVCAR-5 ovarian; 69.1% in the assay with OVCAR-4 ovarian; 19.6% with IGROV1 ovarian. Also, the values for the growth in the assay with OVCAR-3 ovarian, in the assay with HS 578T breast and with NCI/ADR-RES ovarian were -16.4% (active), -15.6% (active) and 6.41% (active), respectively.
Turning to `Cc1ccc(-n2nnc3c(sc4ccccc43)c2=O)cc1`, the growth in the assay with SR leukemia is 75.1%; in the assay with RPMI-8226 leukemia it was 46.1%; in the assay on OVCAR-8 ovarian it was 50%; in the assay with OVCAR-5 ovarian, 90.3%; in the assay on OVCAR-4 ovarian, -23.6% (active); with IGROV1 ovarian it was 23.5%. Besides, the growth was 37.1% in the assay on OVCAR-3 ovarian, 23% in the assay with HS 578T breast and 53.7% in the assay on NCI/ADR-RES ovarian.
For `CCOC(=O)CSC(=S)SCC(=O)OCC`, the growth with SR leukemia was 84.8%; with RPMI-8226 leukemia, 95.4%; with OVCAR-8 ovarian, 93%; in the assay on OVCAR-5 ovarian, 107%; with OVCAR-4 ovarian, 97.4%; in the assay with IGROV1 ovarian it was 117%. Also, the growth with OVCAR-3 ovarian is 122%; in the assay on HS 578T breast it was 106%; in the assay with NCI/ADR-RES ovarian it was 106%.
In the case of `CC(CNC(Cc1ccccc1)c1ccccc1)NC(Cc1ccccc1)c1ccccc1` (stereo not given), the growth in the assay with SR leukemia is -19.7% (active); in the assay with RPMI-8226 leukemia, -34.6% (active); in the assay with OVCAR-8 ovarian, 49.5%; in the assay on OVCAR-5 ovarian, 46.3%; in the assay on SK-OV-3 ovarian it was 81.7%; in the assay with IGROV1 ovarian it was 39%. Besides, the growth with OVCAR-3 ovarian was 47.3%; in the assay on HS 578T breast, 75.2%; in the assay on NCI/ADR-RES ovarian it was 50%.
Turning to `CCc1ccc(Nc2cc(C)nc3nc(C)nn23)cc1`, the growth in the assay on SR leukemia is -20.9% (active); in the assay with RPMI-8226 leukemia it was -35.2% (active); in the assay on OVCAR-8 ovarian, -69.2% (active); in the assay with OVCAR-5 ovarian, 26.4%; in the assay with OVCAR-4 ovarian, -13.1% (active); in the assay with IGROV1 ovarian it was 32.8%. The growth is -92.2% (active) in the assay with OVCAR-3 ovarian, 50.8% in the assay with HS 578T breast and -29.5% (active) in the assay with NCI/ADR-RES ovarian.
With `CCCCOCCOCCOCc1cc2c(cc1Br)OCO2`, the growth in the assay on SR leukemia is 100%; in the assay on RPMI-8226 leukemia, 99.2%; in the assay with OVCAR-8 ovarian it was 97.8%; in the assay on OVCAR-5 ovarian it was 95.5%; in the assay with SK-OV-3 ovarian it was 96.5%; in the assay on IGROV1 ovarian it was 89.6%. The growth in the assay on OVCAR-3 ovarian is 111%; in the assay with HS 578T breast it was 108%; in the assay on NCI/ADR-RES ovarian it was 111%.
`COc1cc(OC)cc(-c2ccc(-c3ccc(C(=N)N)cn3)o2)c1`: the growth in the assay with SR leukemia was 0.771% (active); with RPMI-8226 leukemia it was -50% (active); with OVCAR-8 ovarian it was 9.75% (active); with OVCAR-5 ovarian, -0.187% (active); in the assay with OVCAR-4 ovarian, 23.1%; with IGROV1 ovarian, 27%. The growth with OVCAR-3 ovarian was 19.4%; in the assay with HS 578T breast it was -11.6% (active); in the assay with NCI/ADR-RES ovarian, 74.5%.
